# An excerpt weighted towards active compounds, which were near 2.3% of everything screened.
# CHRM1 agonist: activates human CHRM1 receptor; P11229; CHO-K1 hM1, Fluo-8 calcium fluorescence, agonist mode; 0% DMSO, 100% acetylcholine EC100; activation, % at 3 µM; 360,000 tested, 0.33% active; AID 588814;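 active means activation above the run's mean compound activation plus 3 SD, cut at about 16% in these data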;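 further: peak over basal fluorescence ratio within a 140 s kinetic read after compound addition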
# Target sequence (P11229 whole entry, looked up): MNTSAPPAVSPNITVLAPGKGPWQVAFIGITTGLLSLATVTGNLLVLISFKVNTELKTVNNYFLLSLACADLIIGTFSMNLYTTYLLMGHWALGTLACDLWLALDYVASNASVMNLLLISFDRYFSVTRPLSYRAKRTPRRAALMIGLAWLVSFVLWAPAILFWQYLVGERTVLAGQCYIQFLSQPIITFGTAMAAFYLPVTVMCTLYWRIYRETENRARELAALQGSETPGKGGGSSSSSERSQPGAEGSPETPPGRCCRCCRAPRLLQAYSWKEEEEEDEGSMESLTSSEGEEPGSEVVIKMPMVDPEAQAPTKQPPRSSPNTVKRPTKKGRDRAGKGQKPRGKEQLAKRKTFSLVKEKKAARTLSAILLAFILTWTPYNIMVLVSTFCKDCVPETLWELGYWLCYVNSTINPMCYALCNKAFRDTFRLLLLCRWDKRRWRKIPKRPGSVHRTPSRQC
# CHO-K1 Ca ag: M1 agonist counterscreen hit in parental CHO-K1 cells; Fluo-8 calcium fluorescence; scaled to maximal ATP response, vehicle zero; activation, % at 3 µM; 360,000 tested, 0.48% active; in the data active means activation above about 15%;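 further: untransfected CHO-K1 host cells lacking M1 receptor as counterscreen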
# CHO-K1 Ca antag: counter-screen for M1 antagonists: effect in parental CHO-K1 cells | 360,000 tested, 0.6% active | inhibition, % at 3 µM | AID 602250 | ATP-induced calcium, Fluo-8 fluorescence;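 active means inhibition above a per-plate cutoff, the plate's mean sample inhibition plus 3 SD, cut at about 24% in these data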
# CHO-K1 Ca PAM: counter-screen for M1 PAMs: effect in parental CHO-K1 cells; ATP EC20, Fluo-8 calcium fluorescence; 0% at ATP EC20, 100% at ATP max; activation, % at 3 µM; 360,000 tested, 0.02% active; AID 602247;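 active means activation above the run cutoff, the mean activation of all test compounds plus 3 SD, cut at about 40% in these data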;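 further: peak over basal fluorescence ratio in a 140 s read after ATP addition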
# CHRM1 antagonist: human CHRM1 antagonism; inhibition, % at 3 µM; P11229; AID 588852; CHO-K1 hM1, Fluo-8 calcium fluorescence, ACh EC80 antagonist; 360,000 tested, 1.3% active;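 active means percent inhibition above its own plate's cutoff, namely the mean of that plate's compound wells plus 3 SD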;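 further: peak over basal fluorescence ratio during 140 s after agonist addition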
# M1 PAM: human CHRM1 positive allosteric modulation. P11229. 360,000 tested, 0.088% active. activation, % at 3 µM. CHO-K1 hM1, Fluo-8 calcium fluorescence, ACh EC20; 0% = ACh EC20, 100% = maximal ACh. AID 588819; in the data active means activation above about 19%, passing the limit was not always enough
# Hits are given with their value; n = inactive; x = not tested or not shown.
SMILES,CHRM1 agonist,CHO-K1 Ca ag,CHO-K1 Ca antag,CHO-K1 Ca PAM,CHRM1 antagonist,M1 PAM
CN1OCC2Cn3c(nc4ccccc43)C21 (stereo unspecified),n,n,n,n,n,27
O=C1c2cccc(N3CCNCC3)c2C2CCCCN12 (stereo unspecified),n,n,n,n,n,n
O=C1NC(=O)C(CCc2ccncc2)(CCc2ccncc2)C(=O)N1CCc1ccccc1,n,17.2,n,n,n,n
Cc1cccc(C)c1-n1nnnc1C(c1cccc2ccccc12)N1CCC2(CC1)C(=O)NCN2c1ccccc1 (stereo unspecified),n,n,n,n,n,n
COc1ccc(-n2nnnc2C(c2ccnc3ccccc23)N2CCC(n3c(=O)[nH]c4ccccc43)CC2)cc1 (stereo unspecified),n,n,n,n,n,n
Clc1ccccc1CNC1CN2CCC1CC2 (stereo unspecified),n,n,n,n,39,n
CCOC(C(=O)OCC(O)CN(CC)CC)(c1ccccc1)c1ccccc1 (stereo unspecified),n,n,n,n,n,n
O=C(c1cccs1)N1CCC(C(=O)O)(c2ccccc2)CC1,n,n,n,n,n,n
S=C(NCCc1ccccc1)N1Cc2ccccc2-n2nncc2C1,n,n,n,n,n,n
O=C1NC(=O)N(c2ccccc2F)C(=O)/C1=C/c1ccc(Sc2nc3ccccc3[nH]2)o1,17,16,n,n,n,n
Fc1cccc(-c2ccc3c(c2)CN(C(=S)NCCc2ccccc2)Cc2cnnn2-3)c1,n,n,n,n,n,n
CC1(C)CCCN1CCC(C(N)=O)(c1ccccc1)c1ccccc1,n,n,n,n,99.0,n
Cc1ccc(-c2cc(-c3ccccc3)cc(-c3ccccc3)[n+]2-c2ccccc2)cc1,n,n,30,n,78,n
CCN1CCc2ccccc2C1,n,n,n,n,n,n
OC(Cn1c2ccccc2c2ccccc21)C[n+]1cccc2ccccc21 (stereo unspecified),n,n,n,n,63,n
COC(=O)C1=C(c2ccccc2)C[C@@H]2CC[C@H]1N2C,n,n,n,n,59.5,n
CCN1/C(=C\C=C\C2=[N+](CC)c3ccccc3C2(C)C)C(C)(C)c2ccccc21,388,313,94,n,96,n
CC(C)(C)n1nnnc1C(c1cccc2ccccc12)N1CCC2(CC1)C(=O)NCN2c1ccccc1 (stereo unspecified),n,n,n,n,n,n
Cc1nn(Cc2ccccc2Cl)c(Cl)c1C(=O)O,n,n,n,n,36,n
COC(=O)[C@@H]1N=C(c2ccc(OC)cc2)O[C@]12C(=O)N(C)c1ccc(Cl)cc12,x,n,n,n,x,x
O=[N+]([O-])c1cccnc1N1CCCNCC1,n,n,n,n,47.6,n
CC(=O)c1cccc(NC(=O)N2C[C@H]3C[C@@H](C2)c2cccc(=O)n2C3)c1,n,n,29,n,n,n
Cc1cc(C)c(C)c(C(O)(C(=O)O)c2ccccc2)c1 (stereo unspecified),n,n,n,n,n,n
S=P(NCCSCc1ccccc1)(N1CC1)N1CC1,n,n,n,n,n,n
CC[N+](C)(CC)CCCOC(=O)C(O)(c1ccccc1)C1CCCCC1 (stereo unspecified),n,n,n,n,96,n
SMILES,CHRM1 agonist,CHO-K1 Ca ag,CHO-K1 Ca antag,CHO-K1 Ca PAM,CHRM1 antagonist,M1 PAM
O=C1CC23c4ccccc4N4C(=O)CC5OCC=C6CN1C2CC6C5C43 (stereo unspecified),n,n,n,n,n,n
COc1ccccc1CN1CCCC(C(=O)c2ccccc2SC)C1 (stereo unspecified),n,n,n,n,n,n
CC1CC2(C)C(CCC3C2CCC2(C)C(OP(=O)(N4CC4)N4CC4)CCC32)CC1=O (stereo unspecified),n,n,n,n,102.1,n
CCCCOC(=O)c1ccccc1C(=O)OCCCC,n,n,n,n,n,n
Cc1ccc(/C=C2/C(=O)NC(=O)N(CC3CCCO3)C2=O)s1 (stereo unspecified),n,19,n,n,n,n
CCOC(=O)c1ccc(NC(=O)N2C[C@@H]3C[C@@H](C2)c2cccc(=O)n2C3)cc1,n,n,25,n,n,n
COC(=O)c1ccc(NC(=O)CSc2nc3ccc(N4C(=O)C5C6C=CC(C6)C5C4=O)cc3s2)cc1 (stereo unspecified),n,n,n,n,44.5,n
OC(c1cccc(Cl)c1)(c1cccc(Cl)c1)C1CN2CCC1CC2 (stereo unspecified),n,n,n,n,99,n
C[C@]12CCC3C(CC[C@H]4C[C@H](O)CC[C@]34C)C1CC(=O)[C@@H]2O (stereo partly specified),n,n,n,n,n,n
CCOC(=O)[C@]12Cc3cc(C)ccc3[C@H]1N(C1CCCCC1)C(=O)c1ccccc12,x,n,n,n,x,x
Cc1ccc2c(c1)Oc1ccccc1N=C2,n,n,n,n,n,n
CC(C)N(CCC(C(N)=O)(c1ccccc1)c1ccccn1)C(C)C (stereo unspecified),n,n,n,n,n,n
O=C(c1ccc(Cl)cc1)C1CCCN(Cc2cccc3cccnc23)C1 (stereo unspecified),n,n,n,n,58,n
CCCn1ncc(CN2CCCC(C(=O)c3cccc(OC)c3)C2)c1C (stereo unspecified),n,n,n,n,94,n
COC(=O)C1=C(c2cc3ccccc3o2)C[C@@H]2CC[C@H]1N2C(=O)NCCNC(C)=O,n,n,n,n,32.5,n
Cc1nn(Cc2ccccc2)c(Cl)c1C(=O)O,n,n,n,n,n,n
CN(C)c1ccc(-[n+]2c(-c3ccccc3)cc(-c3ccccc3)cc2-c2ccccc2)cc1,n,n,n,n,56,n
CCCC[N+]12CCC(CC1)C(=C(c1ccccc1)c1ccccc1)C2,n,n,n,n,99,n
CC(CN1CCOCC1)C(C#N)(c1ccccc1)c1ccccc1 (stereo unspecified),n,n,n,n,n,n
O=C(c1ccccc1)C(CN1CCCC1)c1ccccc1 (stereo unspecified),n,n,n,n,51,n
CN1CCc2c(c(N3CCCCC3)nc3n[nH]c(N)c23)C1,n,n,n,n,n,n
CCCn1cc(CN2CCCC(C(=O)c3cccc(OC)c3)C2)c(C)n1 (stereo unspecified),n,n,n,n,n,n
COc1cccc(C(=O)C2CCCN(Cc3cnn(C(C)C)c3)C2)c1 (stereo unspecified),n,n,n,n,n,n
c1ccc2c(c1)Sc1ccccc1N2CC1CN2CCC1CC2 (stereo unspecified),n,n,n,n,99,n
Clc1ccc(C[n+]2c(-c3ccccc3)cc(-c3ccccc3)cc2-c2ccccc2)cc1,n,n,n,n,36,n
